# Bioassay records deposited in PubChem by National Center for Advancing Translational Sciences (NCATS).
# FLuc counter: firefly luciferase modulation, counter-screen for miR-21 project; P08659; purified FLuc, Km substrates, luminescence inhibition; Potency, µM (titrated, usually from 57.5 µM), for the others: at the top dose activity change, negative = inhibition, actives largely listed as inhibitors; 360,000 compounds, 6.9% hits;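 further: plate controls were vehicle for no effect and reference inhibitor for full effect; nearly all actives have a fitted effect of over 55% in size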
# Target sequence (P08659 whole entry, looked up): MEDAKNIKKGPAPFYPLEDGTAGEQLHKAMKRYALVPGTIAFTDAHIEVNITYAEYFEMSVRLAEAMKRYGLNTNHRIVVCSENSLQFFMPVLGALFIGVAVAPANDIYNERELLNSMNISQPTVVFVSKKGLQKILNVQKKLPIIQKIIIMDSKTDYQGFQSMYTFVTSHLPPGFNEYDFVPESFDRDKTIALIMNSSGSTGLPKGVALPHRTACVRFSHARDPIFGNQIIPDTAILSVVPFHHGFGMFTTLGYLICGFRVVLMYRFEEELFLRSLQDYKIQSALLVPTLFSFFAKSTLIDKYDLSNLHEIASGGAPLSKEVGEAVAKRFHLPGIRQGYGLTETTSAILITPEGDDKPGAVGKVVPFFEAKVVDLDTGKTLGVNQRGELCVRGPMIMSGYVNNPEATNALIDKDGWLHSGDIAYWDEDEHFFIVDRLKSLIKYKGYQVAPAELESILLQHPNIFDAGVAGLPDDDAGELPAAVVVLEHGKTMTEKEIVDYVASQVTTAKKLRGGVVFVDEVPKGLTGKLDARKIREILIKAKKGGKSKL
#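 Purified P. pyralis luciferase (10nM final) with 10uM D-luciferin and 10uM ATP (Km levels) in 50mM Tris acetate pH 7.5, 10mM Mg acetate, 0.01% Tween-20, 0.05% BSA; qHTS 6-point titration, ~60 µM downward; luminescence read.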
# Luc counter: Kinase-Glo luciferase inhibition (counter-screen); Kinase-Glo luciferase, ATP luminescence, 8 min; Potency, µM (series often up to 38.3 µM), without a hit: at the highest dose activity change, negative = inhibition, hits mostly inhibitors; 200,000 compounds, 0.28% hits; AID 1379; further: on the % scale 0 is the no-effect control and ±100 the full control effect; nearly all actives have a fitted effect of over 60% in size
#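 Compounds were added to a substrate mix at pH 7.2 (50 mM imidazole, 10 uM ATP, within the enzyme's linear range), followed by Kinase-Glo detection reagent; luminescence was measured after 8 minutes at ambient temperature.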
# Rab9 promoter act: Rab9 promoter activation; Potency, µM (series often up to 9.22 µM), inactives show at the highest dose activation, negative = inhibition, hits mostly activators; Huh7 Rab9 promoter-luciferase reporter, luminescence, 24 h; 320,000 compounds, 2.8% hits; further: % of control where 0% means no effect; nearly all actives have a fitted effect of over 60% in size
#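 Huh7 cells stably carrying Rab9 promoter–luciferase reporter, plated 1500 cells/well, compound added after 2 h and incubated 24 h at 37 °C; luciferase luminescence then read after 10 min with detection reagent.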
# ELG1 genotoxic: induces genotoxicity in HEK293T cells with luciferase-tagged ELG1 | HEK293T ELG1-luciferase reporter, luminescence, 16 h | 330,000 compounds, 1.3% hits | Potency, µM (titrated, usually from 46 µM), for the others: at the highest dose activity change, positive = activation, most hits filed as activators; further: % of control where 0% means no effect; nearly all actives have a fitted effect of over 60% in size
#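 Genotoxicity was scored as increased ELG1-luciferase reporter signal, measured by ONE-Glo luminescence (30 min, room temperature). Compound or vehicle exposure of the HEK293T reporter cells lasted 16 hr at 37°C.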
# SMN2 splice up: enhancers of SMN2 splice variant expression; HEK293 SMN2-luciferase splicing reporter, luminescence, 30-36 h; Potency, µM (series often up to 46.1 µM), for the others: top-dose activity change, positive = activation, actives largely listed as activators; 210,000 compounds, 2.8% hits; further: % of control where 0% means no effect; nearly all actives have a fitted effect of over 55% in size
#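 HEK293 cells carry an SMN2 minigene-luciferase reporter in which exon 7 inclusion puts luciferase in frame. Cells were seeded at 2000 cells/well, attached for 10-12 hours, then exposed to compounds for 30-36 hours at 37C before ONE-Glo luminescence.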
# NPC1 prom act: activators of NPC1 promoter; Huh7 NPC1 promoter luciferase reporter, 24 h; Potency, µM (highest dose often 9.22 µM), without a hit: at the top dose activation, most hits filed as activators; 320,000 compounds, 2.4% hits; AID 485313; further: % of control where 0% means no effect; nearly all actives have a fitted effect of over 60% in size
#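 Stable NPC1-promoter luciferase Huh7 line; cpd (DMSO) 24 h, 37 °C, 5% CO2; Amplite luciferase reagent 10 min RT; luminescence readout. qHTS format.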
# Starred values were filed as active, the others as inactive; ? = inconclusive; . = no result given; ! = not active in a repeat; [ ] = dose if it differs, or a comment. Rows were chosen to be rich in hits. Some 7.3% of all compounds tested hit in one or more screens of this group. The call rests on the fitted dose curve; in most records, active means well fitted curve in the direction sought with a large enough effect; inconclusive means small, poorly fitted or top-dose-only effect, or another doubt; inactive means no such curve, though single readings can be large; an effect the other way counts as inactive or inconclusive. Potency means the concentration at half of the fitted maximal effect.
SMILES,FLuc counter,Luc counter,Rab9 promoter act,ELG1 genotoxic,SMN2 splice up,NPC1 prom act
CCCNC(=O)c1ccc2c(c1)N=C(C)c1c(C)ccc(C)c1S2,?,.,.,.,4µM*,.
Cc1nnc2ccc(N3CCCCC3)nn12,-3%,.,8%[1.84 µM],?,.,-3%
O=C(c1ccco1)N1CCn2c1nc1ccccc12,?,?,?,?,11µM*,?
Cc1ccccc1NC(=O)CCc1c(C)nn(-c2ccc(N3CCCCC3)nn2)c1C,?,.,19%,2%[9.26 µM],.,16%
Cc1cccc(C(=O)O/N=C(\N)c2ccc(Cl)cc2)c1,1.9µM*,.,1.8µM*,?,.,0.4µM*
O=C(CSc1nc2ccccc2c(=O)n1Cc1ccco1)NCc1ccco1,1%,2%,-3%,-6%,-2%,-1%
CCCN=C(C)C1=C(O)c2ccccc2C1=O,21µM*,-1%,?,?,13µM*,?
CCOC(=O)/C(C#N)=C\c1ccc(O)c(OC)c1,-16%,5%,0%,-1%,-2%,-2%
Cc1c(Cl)cccc1Nc1nc2ccc(C(=O)c3ccccc3)cc2n2cnnc12,0%,.,.,.,.,.
Cc1ccc(C(=O)Nc2cccc(C(=O)O)c2)cc1,0.15µM*,-18%,?,?,1µM*,?
O=C(NCCSc1ccccn1)c1ccc(Cl)cc1Cl,?,0%,1.1µM*,-10%,3.2µM*,0.79µM*
CCN(CC)c1ccc(C=Nc2ccccc2C)c(O)c1,1.3µM*,3%,?,5%,27%,?
O=C(NNC(=S)Nc1ccccc1)c1ccc2ncccc2c1,?,1%,?,5%,14%,7%
COc1ccc2c(c1)c(C(=O)N/N=C/c1ccc(Cl)cc1)c(C)n2C,?,.,4%,-2%,.,-4%
NNC(=O)c1cccn(Cc2ccc(Cl)cc2Cl)c1=O,-1%,.,-13%,-7%,.,-2%
O=c1c2sccc2[nH]c(=S)n1-c1ccccc1,-3%,.,0%,1%,.,-6%
CN(C)c1ccc(/C=N/OC(=O)Nc2ccccc2)cc1,1.1µM*,.,0.45µM*,?,.,0.71µM*
Cc1sc(NC(=O)c2ccc(=O)n(C)n2)nc1-c1ccccc1,13µM*,-3%,12%,0%,11%,1%
CCCCNc1nc2ccccc2[nH]1,-17%,-6%,-10%,0%,23%,2%
CSc1nnc(-c2ccccc2N=Cc2c(C)[nH]n(-c3ccc4ccccc4c3)c2=O)c(=O)[nH]1,9.5µM*,?,7%,19%,?,18%
Cn1ccc2cc(-c3ccc4ncnc(NCc5cccnc5)c4c3)ccc21,19µM*,.,-2%,.,.,-3%
Cc1ccc(O)c(C(=O)/C=C/c2ccc3c(c2)OCCO3)c1,24µM*,-12%,?,0%,6%,8%
Nc1ccc2c(c1)C(=O)N(c1cccc3ccccc13)C2=O,-8%,.,12%,1%,.,2%
CCOC(=O)c1[nH]c(C)c(C(=O)OC)c1C,?,.,-1%,15%,.,10%
O=C(CSCc1ccco1)N1CCc2ccccc21,9.5µM*,.,3.5µM*,?,.,2.8µM*
SMILES,FLuc counter,Luc counter,Rab9 promoter act,ELG1 genotoxic,SMN2 splice up,NPC1 prom act
Cc1occc1C(=O)Nc1cc(C(C)(C)C)on1,6µM*,11µM*,1.6µM*,5.2µM*,14µM*,2.8µM*
COC(=O)Cc1ccc(NC(=S)NNC(=O)c2ccccc2Br)cc1,-1%,-1%,-1%,0%,-10%,-2%
O/N=C(/CCc1ccccc1)C1(O)CCCCC1,4%,-4%,3%,3%,-8%,-3%
COc1ccc(NS(=O)(=O)c2ccc3oc(Nc4ccc5c(c4)OCCO5)nc3c2)cc1,19µM*,-5%,13%,3%,7%,1%
O=C(c1ccco1)N1CCN(C(=O)C2CC(c3ccc(Cl)cc3)=NO2)CC1 (stereo not drawn),4%,-1%,0%,-7%,-15%,-2%
S=c1nc(-c2ccccc2)c(-c2ccccc2)n[nH]1,-3%,.,-1%[1.84 µM],-4%,.,-7%
CC(=O)c1ccc(NC(=O)CSc2nccn2CCc2ccccc2)cc1,13µM*,-3%,?,?,15%,?
COC(=O)C(Cc1ccc(O)cc1)NC(=O)CCc1ccco1 (stereo not drawn),-1%,.,-2%,8%,.,1%
O=C(CSc1nc2ccccc2o1)Nc1ccccc1,?,1%,-1%,21µM*,23%,3%
COc1ccc2c(c1)C(c1ccc([N+](=O)[O-])cc1)=NNC(c1ccco1)=N2,13µM*,-4%,-2%,-2%,-27%,0%
COc1cccc2cc(C(=O)NCc3ccco3)c(=Nc3ccc(C(=O)O)cc3)oc12,?,9%,1%,21µM*,-51%,12%
Cc1ccc(N(C)S(=O)(=O)c2csc(C(N)=O)c2)cc1C,-3%,.,-7%,-3%,.,-7%
Cn1c(=O)n(/N=C/c2ccccc2)c2ccccc21,15µM*,0%,17%,2%,?,27%
O=C(O)c1cccc(Nc2ncnc3ccccc23)c1,19µM*,-4%,16%,1%,18%,0%
Cc1c(C(=O)N/N=C/c2cccnc2)sc(=S)n1C,-14%,3%,-4%,1%,6%,0%
Cc1ccc(N(C)C(=O)CCS(=O)(=O)c2cc3c(cc2Cl)NC(=O)CO3)cc1,1.7µM*!,.,2%,1%,.,1%
Cc1cc(C)nc(SCC(=O)Nc2cccc(S(=O)(=O)N(C)C)c2)n1,-3%,0%,-4%,-13%,-17%,-6%
C/C(=N\NC(=O)c1ccc(Cl)cc1)c1cccnc1,17µM*,.,?,?,.,?
CCOC(=O)N1N=C(c2ccc(OC)cc2)CC1(O)C(F)(F)F (stereo not drawn),3.4µM*,-9%,0.89µM*,?,.,1.1µM*
OC(c1ccccc1)C1CN(Cc2ccccc2)CCC1(O)c1ccccc1 (stereo not drawn),-4%[2.3 µM],-3%,2%,0%,22%,2%
CCCn1c(SCC(=O)Nc2nnc(C(C)C)s2)nc2c1c(=O)n(C)c(=O)n2C,4%,.,-3%,-2%,.,0%
CC(=O)c1ccccc1OCC(O)Cn1ccnc1 (stereo not drawn),0%,.,-5%,0%,.,1%
CCc1ccc(NC(=O)C(=S)NC2CCCCC2)cc1,3µM*,.,0.63µM*,8.2µM*,.,0.79µM*
COc1cccc(C2=NOC(C(=O)NCc3cccnc3)C2)c1 (stereo not drawn),4%,.,-2%,-5%,.,-4%
CCCCc1nc2cc(C(=O)NC(C)c3cnn(C)c3)ccc2o1 (stereo not drawn),?,.,4µM*,?,.,?
